About 79,000 compounds went through this panel and 15% of them were active in at least one assay; those are over-represented in the sample as a whole. Unmarked numbers belong to inactive results. Active and inactive are the calls of the source. No stated cut-off is given here; in the data, active means growth inhibition above about 70%; inactive means the rest.
Experiments:
[1] = NCI Yeast Anticancer Drug Screen. Data for the wt1 strain (AID 149);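 further: 0% = growth of vehicle-treated wt1 cultures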; conditions: S. cerevisiae wt1 strain (SPY 50644) growth inhibition, stronger effect = higher value
Procedure, shortened: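 Vehicle-normalised growth inhibition; strain wt1; compound exposure.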

[2] = NCI Yeast Anticancer Drug Screen. Data for the rad50EPP+ strain (AID 151);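 further: 0% = growth of vehicle-treated control cultures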; conditions: S. cerevisiae rad50 mutant strain, stronger effect = higher value
Procedure, shortened: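 One strain with a rad50 alteration (rad50EPP+) was compound-treated, its growth then compared to that of vehicle controls.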

[3] = NCI Yeast Anticancer Drug Screen. Data for the rad50 strain (AID 155);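 further: 0% = growth of vehicle-only cultures of the same strain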; conditions: S. cerevisiae rad50 strain growth inhibition, stronger effect = higher value
Procedure, shortened: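 A DNA repair-deficient yeast mutant serves as the test organism; compound-induced growth inhibition is calculated against vehicle-treated cells.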

[4] = NCI Yeast Anticancer Drug Screen. Data for the mec2-1 strain (AID 157); conditions: S. cerevisiae mec2-1 strain, stronger effect = higher value
Procedure, shortened: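 Test agents were screened against the mec2-1 yeast strain, with defined DNA repair or cell cycle alteration. Growth was scored as inhibition against vehicle-only controls.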

[5] = NCI Yeast Anticancer Drug Screen. Data for the rad14 strain (AID 159);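 further: 0% = growth of vehicle-treated control cultures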; conditions: S. cerevisiae rad14 strain growth inhibition, stronger effect = higher value
Procedure, shortened: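 Vehicle-treated cultures served as the baseline for growth inhibition of a DNA repair-mutant yeast strain exposed to each compound.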

[6] = NCI Yeast Anticancer Drug Screen. Data for the sgs1 mgt1 strain (AID 161);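 further: 0% = growth of cultures given vehicle only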; conditions: S. cerevisiae sgs1 mgt1 strain, stronger effect = higher value
Procedure, shortened: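 Read-out: growth inhibition vs vehicle controls. Cells: mutant yeast strain deficient in DNA damage repair.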

[7] = NCI Yeast Anticancer Drug Screen. Data for the CLN2oe strain (AID 163);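 further: 0% = growth of vehicle-only control cultures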; conditions: S. cerevisiae CLN2oe strain, stronger effect = higher value
Procedure, shortened: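 Here, growth inhibition in a cell-cycle-altered yeast strain after compound exposure was quantified against vehicle control growth.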

[8] = NCI Yeast Anticancer Drug Screen. Data for the cln2 rad14 strain (AID 165);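 further: 0% = growth equal to vehicle treated cultures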; conditions: S. cerevisiae cln2 rad14 strain, stronger effect = higher value
Procedure, shortened: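 Growth of compound-exposed yeast (cln2 rad14 genotype) measured and expressed as inhibition relative to vehicle.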

[9] = NCI Yeast Anticancer Drug Screen. Data for the bub3 strain (AID 167); conditions: S. cerevisiae bub3 mutant strain, stronger effect = higher value
Procedure, shortened: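 Inhibition values come from growth of compound-treated mutant yeast normalised to vehicle-treated controls.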

[10] = NCI Yeast Anticancer Drug Screen. Data for the wt2 strain (AID 169);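 further: 0% = growth of vehicle-treated yeast cultures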; conditions: S. cerevisiae wt2 strain growth inhibition, stronger effect = higher value
Procedure, shortened: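 Genetically defined yeast strains from a DNA-repair/cell-cycle panel were used. Compound-exposed yeast growth was measured, and the inhibition was calculated relative to vehicle treatment.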

[11] = NCI Yeast Anticancer Drug Screen. Data for the mlh1 strain (AID 171);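 further: 0% = growth of vehicle-treated control cultures of the same strain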; conditions: S. cerevisiae mlh1 strain growth inhibition, stronger effect = higher value
Procedure, shortened: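 Here the genetically defined yeast mutant is grown with each compound, and the extent to which its growth falls below that of vehicle-exposed cells is reported.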

[12] = NCI Yeast Anticancer Drug Screen. Data for the sgs1 strain (AID 173);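 further: 0% = growth of vehicle-only control cultures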; conditions: S. cerevisiae sgs1 mutant, stronger effect = higher value
Procedure, shortened: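 Relative growth inhibition, referenced to vehicle, was determined in a yeast strain with a defined alteration affecting DNA damage repair or cell cycle control after compound exposure.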

[13] = NCI Yeast Anticancer Drug Screen. Data for the mlh1 rad18 strain (AID 175); conditions: S. cerevisiae mlh1 rad18 strain growth inhibition, stronger effect = higher value
Procedure, shortened: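 In this whole-cell yeast screen, a strain with altered DNA damage repair is challenged with compound, and its growth is measured against matched vehicle-treated controls.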

[14] = NCI Yeast Anticancer Drug Screen. Data for the rad18 strain (AID 177); conditions: S. cerevisiae rad18 mutant growth inhibition, stronger effect = higher value
Procedure, shortened: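 Screen uses a yeast strain with a defined lesion in DNA damage repair; compound effect is read as loss of growth compared to untreated vehicle cultures.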

[15] = at 5.0 µM (retest, dose inferred, filed as 0.5)
[16] = at 50.0 µM (retest, dose inferred, filed as 5.0)

Compound: O=C1C=CC(=O)N1c1ccc2c(c1)Cc1cc(NC(=O)C(F)(F)F)ccc1-2
- growth inhibition ([1]; at 1.2 µM): 6%
- growth inhibition ([1]; at 3.7 µM): 15%
- growth inhibition ([1]; at 11.0 µM): 27%
- growth inhibition ([1]; at 33.0 µM): 39%
- growth inhibition ([1]; at 100.0 µM): 60%
- growth inhibition ([2]; at 1.2 µM): 29%
- growth inhibition ([2]; at 3.7 µM): 73% (active)
- growth inhibition ([2]; at 11.0 µM): 88% (active)
- growth inhibition ([2]; at 33.0 µM): 91% (active)
- growth inhibition ([2]; at 100.0 µM): 88% (active)
- growth inhibition ([3]; at 1.2 µM): 13%
- growth inhibition ([3]; at 3.7 µM): 24%
- growth inhibition [3, 15]: 52%
- growth inhibition ([3]; at 11.0 µM): 41%
- growth inhibition ([3]; at 33.0 µM): 71% (active)
- growth inhibition [3, 16]: 91% (active)
- growth inhibition ([3]; at 50.0 µM): 87.7% (active)
- growth inhibition ([3]; at 100.0 µM): 80% (active)
- growth inhibition ([4]; at 1.2 µM): 13%
- growth inhibition ([4]; at 3.7 µM): 26%
- growth inhibition [4, 15]: 87% (active)
- growth inhibition ([4]; at 11.0 µM): 42%
- growth inhibition ([4]; at 33.0 µM): 62%
- growth inhibition [4, 16]: 94% (active)
- growth inhibition ([4]; at 50.0 µM): 83.5% (active)
- growth inhibition ([4]; at 100.0 µM): 77% (active)
- growth inhibition ([5]; at 1.2 µM): 20%
- growth inhibition ([5]; at 3.7 µM): 31%
- growth inhibition ([5]; at 11.0 µM): 42%
- growth inhibition ([5]; at 33.0 µM): 66%
- growth inhibition ([5]; at 100.0 µM): 83% (active)
- growth inhibition [6, 15]: 71% (active)
- growth inhibition [6, 16]: 93% (active)
- growth inhibition ([6]; at 50.0 µM): 86.6% (active)
- growth inhibition ([7]; at 1.2 µM): 2%
- growth inhibition ([7]; at 3.7 µM): 11%
- growth inhibition ([7]; at 11.0 µM): 18%
- growth inhibition ([7]; at 33.0 µM): 26%
- growth inhibition ([7]; at 100.0 µM): 50%
- growth inhibition [8, 15]: 10%
- growth inhibition [8, 16]: 51%
- growth inhibition ([8]; at 50.0 µM): 62.9%
- growth inhibition ([9]; at 1.2 µM): -11%
- growth inhibition ([9]; at 3.7 µM): -5%
- growth inhibition [9, 15]: 57%
- growth inhibition ([9]; at 11.0 µM): 7%
- growth inhibition ([9]; at 33.0 µM): 21%
- growth inhibition [9, 16]: 90% (active)
- growth inhibition ([9]; at 50.0 µM): 84.6% (active)
- growth inhibition ([9]; at 100.0 µM): 39%
- growth inhibition ([10]; at 1.2 µM): 7%
- growth inhibition ([10]; at 3.7 µM): 21%
- growth inhibition ([10]; at 11.0 µM): 37%
- growth inhibition ([10]; at 33.0 µM): 55%
- growth inhibition ([10]; at 100.0 µM): 67%
- growth inhibition ([11]; at 1.2 µM): 16%
- growth inhibition ([11]; at 3.7 µM): 32%
- growth inhibition ([11]; at 11.0 µM): 54%
- growth inhibition ([11]; at 33.0 µM): 73% (active)
- growth inhibition ([11]; at 100.0 µM): 85% (active)
- growth inhibition ([12]; at 1.2 µM): 18%
- growth inhibition ([12]; at 3.7 µM): 37%
- growth inhibition ([12]; at 11.0 µM): 63%
- growth inhibition ([12]; at 33.0 µM): 79% (active)
- growth inhibition ([12]; at 100.0 µM): 82% (active)
- growth inhibition [13, 15]: 91% (active)
- growth inhibition [13, 16]: 93% (active)
- growth inhibition ([13]; at 50.0 µM): 86% (active)
- growth inhibition ([14]; at 1.2 µM): 17%
- growth inhibition ([14]; at 3.7 µM): 29%
- growth inhibition ([14]; at 11.0 µM): 53%
- growth inhibition ([14]; at 33.0 µM): 76% (active)
- growth inhibition ([14]; at 100.0 µM): 82% (active)

— PubChem BioAssay (NCI)
